{"source": "the supplement of paper PMC6992640", "data": [{"system": "WHIM30 (cells of a triple-negative basal-like breast cancer xenograft)", "assay": "cell viability of combination (% of vehicle); higher = less cytotoxic", "conditions": "1 µM; 72 h; partner dose: 10 nM", "procedure": "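PDX cells were treated for 72 h with each drug at 1 µM plus carfilzomib (10 nM; 100 nM for WHIM2). Luciferase viability is expressed as percent of vehicle.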", "values": [{"compound": "CC(NCCCc1cccc(C(F)(F)F)c1)c1cccc2ccccc12", "note": "(configuration not stated) [Cinacalcet] + CC(C)C[C@H](NC(=O)[C@H](CCc1ccccc1)NC(=O)CN1CCOCC1)C(=O)N[C@@H](Cc1ccccc1)C(=O)N[C@@H](CC(C)C)C(=O)[C@@]1(C)CO1 [Carfilzomib]", "cell viability of combination": 19.5}, {"compound": "Clc1ccc(C(Cn2ccnc2)OCc2ccsc2Cl)c(Cl)c1", "note": "(configuration not stated) [Tioconazole] + CC(C)C[C@H](NC(=O)[C@H](CCc1ccccc1)NC(=O)CN1CCOCC1)C(=O)N[C@@H](Cc1ccccc1)C(=O)N[C@@H](CC(C)C)C(=O)[C@@]1(C)CO1 [Carfilzomib]", "cell viability of combination": 16.9}, {"compound": "Cl.Cl.Fc1ccc(C(c2ccc(F)cc2)N2CCN(CC=Cc3ccccc3)CC2)cc1", "note": "[Flunarizine 2HCl] + CC(C)C[C@H](NC(=O)[C@H](CCc1ccccc1)NC(=O)CN1CCOCC1)C(=O)N[C@@H](Cc1ccccc1)C(=O)N[C@@H](CC(C)C)C(=O)[C@@]1(C)CO1 [Carfilzomib]", "cell viability of combination": 15}, {"compound": "COc1cccc2c1C(=O)c1c(O)c3c(c(O)c1C2=O)CC(O)(C(=O)CO)CC3OC1CC(N)C(O)C(C)O1.Cl", "note": "(configuration not stated) [Epirubicin HCl] + CC(C)C[C@H](NC(=O)[C@H](CCc1ccccc1)NC(=O)CN1CCOCC1)C(=O)N[C@@H](Cc1ccccc1)C(=O)N[C@@H](CC(C)C)C(=O)[C@@]1(C)CO1 [Carfilzomib]", "cell viability of combination": 5.02}, {"compound": "CCOc1cc2ncc(C#N)c(Nc3ccc(F)c(Cl)c3)c2cc1NC(=O)C=CCN(C)C", "note": "[Pelitinib (EKB-569)] + CC(C)C[C@H](NC(=O)[C@H](CCc1ccccc1)NC(=O)CN1CCOCC1)C(=O)N[C@@H](Cc1ccccc1)C(=O)N[C@@H](CC(C)C)C(=O)[C@@]1(C)CO1 [Carfilzomib]", "cell viability of combination": 5.92}, {"compound": "CC(C)(C)c1ccc(C(O)CCCN2CCC(C(O)(c3ccccc3)c3ccccc3)CC2)cc1", "note": "(configuration not stated) [Terfenadine] + CC(C)C[C@H](NC(=O)[C@H](CCc1ccccc1)NC(=O)CN1CCOCC1)C(=O)N[C@@H](Cc1ccccc1)C(=O)N[C@@H](CC(C)C)C(=O)[C@@]1(C)CO1 [Carfilzomib]", "cell viability of combination": 15.5}, {"compound": "CC(C)C[C@H](NC(=O)[C@H](Cc1ccccc1)NC(=O)c1cnccn1)B(O)O", "note": "[Bortezomib] + CC(C)C[C@H](NC(=O)[C@H](CCc1ccccc1)NC(=O)CN1CCOCC1)C(=O)N[C@@H](Cc1ccccc1)C(=O)N[C@@H](CC(C)C)C(=O)[C@@]1(C)CO1 [Carfilzomib]", "cell viability of combination": 5.02}, {"compound": "CS(=O)(=O)CCNCc1ccc(-c2ccc3ncnc(Nc4ccc(OCc5cccc(F)c5)c(Cl)c4)c3c2)o1.Cc1ccc(S(=O)(=O)O)cc1.Cc1ccc(S(=O)(=O)O)cc1", "note": "[Lapatinib Ditosylate] + CC(C)C[C@H](NC(=O)[C@H](CCc1ccccc1)NC(=O)CN1CCOCC1)C(=O)N[C@@H](Cc1ccccc1)C(=O)N[C@@H](CC(C)C)C(=O)[C@@]1(C)CO1 [Carfilzomib]", "cell viability of combination": 23.7}, {"compound": "Br.Cc1ccc(Sc2ccccc2N2CCNCC2)c(C)c1", "note": "+ CC(C)C[C@H](NC(=O)[C@H](CCc1ccccc1)NC(=O)CN1CCOCC1)C(=O)N[C@@H](Cc1ccccc1)C(=O)N[C@@H](CC(C)C)C(=O)[C@@]1(C)CO1 [Carfilzomib]", "cell viability of combination": 15.7}, {"compound": "COC(=O)C12CCC(C)(C)CC1C1C(=O)C=C3C4(C)C=C(C#N)C(=O)C(C)(C)C4CCC3(C)C1(C)CC2", "note": "(configuration not stated) [Bardoxolone methyl] + CC(C)C[C@H](NC(=O)[C@H](CCc1ccccc1)NC(=O)CN1CCOCC1)C(=O)N[C@@H](Cc1ccccc1)C(=O)N[C@@H](CC(C)C)C(=O)[C@@]1(C)CO1 [Carfilzomib]", "cell viability of combination": 14.3}, {"compound": "O=C(c1ccc(F)c(F)c1Nc1ccc(I)cc1F)N1CC(O)(C2CCCCN2)C1", "note": "(configuration not stated) [Cobimetinib] + CC(C)C[C@H](NC(=O)[C@H](CCc1ccccc1)NC(=O)CN1CCOCC1)C(=O)N[C@@H](Cc1ccccc1)C(=O)N[C@@H](CC(C)C)C(=O)[C@@]1(C)CO1 [Carfilzomib]", "cell viability of combination": 24.7}, {"compound": "CC(=O)C1(O)Cc2c(O)c3c(c(O)c2C(OC2CC(N)C(O)C(C)O2)C1)C(=O)c1ccccc1C3=O.Cl", "note": "(configuration not stated) [Idarubicin HCl] + CC(C)C[C@H](NC(=O)[C@H](CCc1ccccc1)NC(=O)CN1CCOCC1)C(=O)N[C@@H](Cc1ccccc1)C(=O)N[C@@H](CC(C)C)C(=O)[C@@]1(C)CO1 [Carfilzomib]", "cell viability of combination": 5.43}]}]}
